Screening data deposited in PubChem by several laboratories.
APOBEC3G inh = APOBEC3G (human) deaminase inhibition | Q9HC16 | recombinant A3G, ssDNA deamination FAM/TAMRA fluorescence | 0.28% of 330,000 active | inhibition, % at 20 µM;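 active = inhibition of at least 40% at 20 µM, with no more than 30% in the related APOBEC3A deaminase screen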;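 also: plate controls were DMSO wells with A3G for no effect and wells lacking A3G enzyme for full effect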
VLA-4 inh = inhibition in a human VLA-4 binding assay; VLA-4 expressing cells, ligand binding flow cytometry; AID 2557; P13612; 0.2% of 330,000 active; inhibition, % (about 7 µM as worked out from the volumes in the protocol); in the data active = inhibition above about 50%
A3A deaminase = blocks human APOBEC3A ssDNA deamination. P31941. recombinant A3A, FAM/TAMRA ssDNA deamination fluorescence. inhibition, % at 20 µM. 0.41% of 330,000 active. AID 493011;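 active = at least 40% inhibition at 20 µM here, with at most 30% in a related deaminase screen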;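 also: plate controls were A3A with DMSO for no effect and wells lacking A3A enzyme for full effect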
GRK2 inh = blocks RNA aptamer binding to human GRK2; P25098; bead flow cytometry, FAM-aptamer displacement from GRK2; inhibition of aptamer binding, % at 10 µM; 0.59% of 330,000 active; AID 488847;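 active = inhibition of aptamer binding above 40%, roughly 3 SD of noise, on plates passing a quality check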;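 also: median bead fluorescence of bound FAM aptamer so fluorescent compounds give negative values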
Target sequence (P25098 whole entry, looked up): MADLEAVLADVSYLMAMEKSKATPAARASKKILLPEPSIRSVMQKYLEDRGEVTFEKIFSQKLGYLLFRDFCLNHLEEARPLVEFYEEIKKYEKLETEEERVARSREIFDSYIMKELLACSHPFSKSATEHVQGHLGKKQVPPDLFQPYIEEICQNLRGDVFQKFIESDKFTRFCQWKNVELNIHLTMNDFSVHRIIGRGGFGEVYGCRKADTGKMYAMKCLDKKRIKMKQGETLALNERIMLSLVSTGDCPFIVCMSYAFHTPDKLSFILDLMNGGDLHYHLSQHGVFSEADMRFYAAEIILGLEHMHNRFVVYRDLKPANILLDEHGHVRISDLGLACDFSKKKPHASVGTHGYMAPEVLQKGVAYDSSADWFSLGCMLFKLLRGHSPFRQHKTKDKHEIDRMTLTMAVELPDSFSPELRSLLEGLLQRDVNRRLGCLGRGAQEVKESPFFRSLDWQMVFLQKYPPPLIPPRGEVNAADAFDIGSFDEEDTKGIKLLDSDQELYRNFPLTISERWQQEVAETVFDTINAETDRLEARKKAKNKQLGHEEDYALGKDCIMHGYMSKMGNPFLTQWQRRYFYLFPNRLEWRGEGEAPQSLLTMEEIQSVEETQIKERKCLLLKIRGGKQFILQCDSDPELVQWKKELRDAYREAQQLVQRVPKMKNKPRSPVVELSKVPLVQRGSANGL
APOBEC3A confirm = APOBEC3A (human) deaminase inhibition, confirmed; shares compounds with A3A deaminase; recombinant A3A, ssDNA deaminase UDG fluorescence assay; inhibition, % at 20 µM; 63% of 1,400 active; AID 493151;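 active = inhibition reaching a set limit, 80% of the first screen's cutoff, at 20 µM in any replicate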;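 also: plate controls were DMSO wells with A3A for no effect and wells lacking A3A enzyme for full effect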
UDG A3A counter = counter-screen for APOBEC3A inhibitors: UDG; shares compounds with A3A deaminase; 1,000 tested, under 10 active; AID 504714; UDG counterscreen, FAM/TAMRA uracil oligo fluorescence; inhibition, % at 20 µM; call rule not given here
APOBEC3G confirm = confirmation of human APOBEC3G DNA deaminase inhibitors; inhibition, % at 20 µM; shares compounds with APOBEC3G inh; recombinant A3G ssDNA deaminase, UDG/FAM-TAMRA fluorescence; 72% of 890 active; AID 493152;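 active = inhibition reaching a set limit in any replicate at 20 µM, the limit being 80% of the first screen's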
UDG A3G counter = inhibits E. coli UDG, flagging false APOBEC3G inhibitors; shares compounds with APOBEC3G inh; UDG counterscreen, FAM/TAMRA oligo fluorescence; inhibition, % at 20 µM; 710 tested, under 10 active;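 active = compounds giving 40% or more inhibition at 20 µM in any one of the three replicates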;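 also: plate controls were DMSO wells with UDG and oligo for no effect and DMSO wells lacking both for full effect; inhibitors lower the FAM signal released by uracil excision and alkaline cleavage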
* marks the source's active call; other numbers are inactive results; · = no result given; ! = not confirmed by another sample. Sampled rows, rich in hits. Any-hit rate of the full collection: about 1.4%.

SMILES	APOBEC3G inh	VLA-4 inh	A3A deaminase	GRK2 inh	APOBEC3A confirm	UDG A3A counter	others
COc1ccc(CC(=O)Nc2ccc(C#N)c(Cl)c2)cc1S(=O)(=O)N1CCOCC1	6	-2	4	0	·	·
Nc1c(Cl)cc([N+](=O)[O-])cc1Cl	-8	-6	-2	0	·	·
CCOC(=O)C(O)(c1ccc(N=c2ccccn2C)cc1)C(F)(F)F (stereo not drawn)	13	-2	44*	0	32*	-3
C=CCN1C(=O)/C(=C/c2ccc(Br)s2)C(=O)NC1=S	26	1	46*	6	29	·
Cc1ccc(N2C(=O)NC(=O)/C(=C\c3cc(C)n(-c4cc(C(=O)O)cc(C(=O)O)c4)c3C)C2=O)cc1	17	-5	54*	5	28*	0
O=C1C=CC(=O)C=C1	82*	-9	5	11	·	·	APOBEC3G confirm=88*;UDG A3G counter=-3
Cc1ccc(-n2c(O)c(/C=N/Nc3ccccc3)c(=O)[nH]c2=O)cc1C	5	3	-3	1	·	·
Cc1ccc(-n2c(/C=C/c3ccccn3)nc3ccccc3c2=O)cc1	-2	·	-3	·	·	·
COC(=O)C1=C(c2ccc(OC(F)(F)F)cc2)C[C@@H]2CC[C@H]1N2C(=O)N1CCC(O)CC1	-10	6	1	0	·	·
O=C(O)C1C(C(=O)O)C2(Cl)C(Cl)=C(Cl)C1(Cl)C2(Cl)Cl (stereo not drawn)	1	0	43*	1	15*	-2
Cc1nn(CCC#N)c2c1P(=S)(N1CCCC1)OC(c1ccc(F)cc1)=N2 (stereo not drawn)	67*	18	2	0	·	·	APOBEC3G confirm=67*
CC(=Nc1ccc2c(c1)CCC2)c1c(O)n(C)c(=O)n(C)c1=O	-3	5	-3	4	·	·
CCS(=O)(=O)N1CCCC(C(=O)N2CCC3(CC2)OCCO3)C1 (stereo not drawn)	0	11	0	2	·	·
CCOc1ccc(N=C2SCCCN2C)cc1	18	1	40*	5	66*	-3
COc1ccc(CN2C(=O)CC(=O)NC2=O)cc1	-2	31	1	3	·	·
Brc1cccc(CNCCc2ccc3c(c2)OCO3)c1	-2	16	-2	0	·	·
C[N+]1(C)CCc2cc3c(cc2[C@H]1[C@@H]1OC(=O)c2c1ccc1c2OCO1)OCO3	23	-6	46*!	2	80*	1
CCOC(=O)C(O)(c1cn(C)c2ccccc12)C(F)(F)F (stereo not drawn)	0	16	1	2	·	·
O=[N+]([O-])c1cc([As](=O)(O)O)ccc1O	6	8	83*	23	51*	-1
O=c1[nH]c(=O)n(-c2cccc3ccccc23)c(O)c1/C=N/N1CCCCCC1	68*	26	-2	0	·	·	APOBEC3G confirm=-4;UDG A3G counter=1
COc1cccc(CN2CCNCC2)c1	0	14	0	2	·	·
O=c1cccc2n1CC1CC2CN(C(c2cccc(F)c2)c2sc3ncnn3c2O)C1 (stereo not drawn)	-8	26	0	4	·	·
CNC(=O)OCCc1nccn1C	-1	-9	-1	0	·	·
CCCCCCn1c(=O)c(C(=O)Nc2ncccc2C)c(O)c2ccccc21	-6	3	2	0	·	·
C[N+]1(C)C2CC[C@H]1CC(OC(=O)C(CO)c1ccccc1)C2 (stereo partly drawn)	-4	-37	-2	2	·	·
SMILES	APOBEC3G inh	VLA-4 inh	A3A deaminase	GRK2 inh	APOBEC3A confirm	UDG A3A counter	others
C[N+]1(C)[C@@H]2CC[C@H]1CC(OC(=O)[C@@H](CO)c1ccccc1)C2 (stereo partly drawn)	20	0	67*	8	87*	·
O=C(CN1CCOCC1)Nc1ccc(Br)cc1C(=O)c1ccccc1	-10	-5	-4	0	·	·
COc1cc2c(cc1O)CC1c3c(cc(O)c(OC)c3-2)CCN1C (stereo not drawn)	-5	-21	25	5	·	·
C[N+](C)(C)CCc1ccc(O)cc1	25	-26	65*	0	77*	3
CCc1cc(=O)oc2cc(C)cc(OCC(=O)N3CCC(C(=O)O)(c4ccccc4)CC3)c12	-3	38	-1	0	·	·
CC[N+]12CCC(CC1)C(=C(c1ccccc1)c1ccccc1)C2	-3	-15	2	0	·	·
C[N+]12CCC(CC1)C(=C(c1ccccc1)c1ccccc1)C2	22	20	75*	7	71*	-2
C[N+]1(C)C2CCC1CC(OC(=O)c1c[nH]c3ccccc13)C2 (stereo not drawn)	18	43	72*	2	84*	2
CNC(=O)OCc1n(C)cc[n+]1C	-4	11	40*	3	82*	-1
O=C(O)c1cccc2nc3ccccc3nc12	72*	-19	3	0	·	·	APOBEC3G confirm=24*;UDG A3G counter=2
O=[N+]([O-])c1ccccc1Cl	-12	11	-5	3	·	·
CC[C@]12C=CCN3CCC4(c5cc(Br)c(OC)cc5N(C)C4[C@@](O)(C(=O)OC)[C@@H]1OC(C)=O)C32 (stereo partly drawn)	16	18	62*	3	70*	-4
COC(=O)c1ccccc1-n1c(C)nc2ccccc2c1=O	-7	4	-1	3	·	·
C[C@H]1CC[C@H]2NCCN[C@H]2C1	-6	1	62*	1	3	2
C=CCN1C(=O)/C(=C\c2ccc(N3CCOCC3)o2)C(=O)NC1=S	0	-17	6	1	·	·
COc1ccc(N/N=C/c2c(O)n(-c3ccc(C)c(C)c3)c(=O)[nH]c2=O)cc1	51*	-3	-2	5	·	·	APOBEC3G confirm=17;UDG A3G counter=2
CC[N+](C)(CC)CCCOC(=O)C(O)(c1ccccc1)C1CCCCC1 (stereo not drawn)	17	31	50*	0	81*	-1
O=C(N/N=C/c1c(O)n(-c2ccccc2)c(=S)[nH]c1=O)c1ccccc1	-8	3	-5	2	·	·
O=C1NC(=O)C(CCc2ccncc2)(Cc2cccc(Cl)c2Cl)C(=O)N1c1ccc(Br)cc1 (stereo not drawn)	1	7	2	0	·	·
COc1ccc(N/N=C/c2c(O)n(-c3cccc(C)c3)c(=O)[nH]c2=O)cc1	54*	-5	0	0	·	·	APOBEC3G confirm=24*;UDG A3G counter=-4
O=C1NC(=O)C(Sc2ccccc2[N+](=O)[O-])C(=O)N1	46*	15	-3	0	·	·	APOBEC3G confirm=63*;UDG A3G counter=-4
COc1cc2c(cc1OC)C(C1c3cc4c(cc3CCN1C)OCO4)OC2=O (stereo not drawn)	-5	2	-6	3	·	·
CCCC[N+]12CCC(CC1)C(C(O)(c1ccccc1)c1ccccc1)C2 (stereo not drawn)	14	-1	41*	1	64*	-3
c1cncc(C2Nc3cccc4cccc(c34)N2)c1	45*	28	22	0	·	·	APOBEC3G confirm=64*
